# Results reported in the supplement of paper PMC8728848.
# Many of the other results were omitted from the sample, so the strongest signals are more common in it than they were.
# Columns and labels:
# Test in all cases: glycan array binding signal (z-score within array); higher = stronger binding
# Glc(a1-2)Glc(a1-2)Glc = conditions: glycan notation: IUPAC condensed, linker removed
# How it was run: (§1)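 Negative Z-scores can be read as non-binding. The Z-score is calculated within each array and then averaged across arrays of one protein sequence at different concentrations or buffers and across linkers. Arrays, 3228 in all, were curated from the Consortium for Functional Glycomics database and kept only where the protein sequence was available.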
# [1] = biological target: Glc(a1-4)Glc(a1-4)Glc(a1-4)Glc(a1-4)Glc(a1-4)Glc(a1-4)Glc(a1-4)Glc(a1-4)Glc(a1-4)Glc; conditions: glycan notation: IUPAC condensed, linker removed
# How it was run: as §1
# [2] = biological target: Glc(b1-2)Glc(b1-2)Glc(b1-2)Glc(b1-2)Glc; conditions: glycan notation: IUPAC condensed, linker removed
# How it was run: as §1
# [3] = biological target: Glc(b1-2)Glc(b1-2)Glc(b1-2)Glc(b1-2)Glc(b1-2)Glc(b1-2)Glc(b1-2)Glc(b1-2)Glc; conditions: glycan notation: IUPAC condensed, linker removed
# How it was run: as §1
# [4] = biological target: Glc(b1-2)Glc(b1-2)Glc(b1-2)Glc(b1-2)Glc(b1-2)Glc(b1-2)Glc(b1-2)Glc(b1-2)Glc(b1-2)Glc(b1-2)Glc; conditions: glycan notation: IUPAC condensed, linker removed
# How it was run: as §1
# [5] = biological target: Glc(b1-3)[Glc(b1-6)]Glc(a1-3)Glc(b1-3)[Glc(b1-6)]Glc; conditions: glycan notation: IUPAC condensed, linker removed
# How it was run: as §1
# [6] = biological target: Glc(b1-4)Glc(b1-4)Glc(b1-3)Glc; conditions: glycan notation: IUPAC condensed, linker removed
# How it was run: as §1
# [7] = biological target: Glc(b1-4)Glc(b1-4)Glc(b1-4)Glc(b1-4)Glc; conditions: glycan notation: IUPAC condensed, linker removed
# How it was run: as §1
# [8] = biological target: Glc(b1-4)Glc(b1-4)Glc(b1-4)Glc(b1-4)Glc(b1-4)Glc(b1-4)Glc(b1-4)Glc(b1-4)Glc(b1-4)Glc; conditions: glycan notation: IUPAC condensed, linker removed
# How it was run: as §1
# [9] = biological target: Glc(b1-4)Glc(b1-4)Glc(b1-4)Glc(b1-4)Glc(b1-4)Glc(b1-4)Glc(b1-4)Glc(b1-4)Glc(b1-4)Glc(b1-4)Glc(b1-4)Glc(b1-4)Glc; conditions: glycan notation: IUPAC condensed, linker removed
# How it was run: as §1
# Glc(b1-6)Glc(b1-6)Glc = conditions: glycan notation: IUPAC condensed, linker removed
# How it was run: as §1
# [10] = biological target: Glc(b1-6)Glc(b1-6)Glc(b1-6)Glc(b1-6)Glc(b1-6)Glc(b1-6)Glc(b1-6)Glc(b1-6)Glc(b1-6)Glc; conditions: glycan notation: IUPAC condensed, linker removed
# How it was run: as §1
# [11] = biological target: Gal(b1-4)GlcNAc(b1-2)Man(a1-6)[GlcNAc(b1-2)Man(a1-3)]Man(b1-4)GlcNAc(b1-4)[Fuc(a1-6)]GlcNAc; conditions: glycan notation: IUPAC condensed, linker removed
# How it was run: as §1
# [12] = biological target: Gal(b1-4)GlcNAc(b1-2)[Gal(b1-4)GlcNAc(b1-4)]Man(a1-3)[Gal(b1-4)GlcNAc(b1-2)[Gal(b1-4)GlcNAc(b1-6)]Man(a1-6)]Man(b1-4)GlcNAc(b1-4)GlcNAc; conditions: glycan notation: IUPAC condensed, linker removed; mutation: D151N
# How it was run: as §1
# [13] = biological target: GlcNAc(b1-2)Man(a1-3)[GlcNAc(b1-2)Man(a1-6)]Man(b1-4)GlcNAc(b1-4)GlcNAc; conditions: glycan notation: IUPAC condensed, linker removed; mutation: D151N
# How it was run: as §1
# [14] = biological target: GlcNAc(b1-2)[GlcNAc(b1-4)]Man(a1-3)[GlcNAc(b1-2)Man(a1-6)][GlcNAc(b1-4)]Man(b1-4)GlcNAc(b1-4)GlcNAc; conditions: glycan notation: IUPAC condensed, linker removed; mutation: D151N
# How it was run: as §1
# [15] = biological target: HexA(a1-3)GalNAc4S(b1-4)GlcA(b1-3)GalNAc4S(b1-4)GlcA(b1-3)GalNAc4S(b1-4)GlcA(b1-3)GalNAc4S(b1-4)GlcA(b1-3)GalNAc4S(b1-4)GlcA(b1-3)GalNAc4S(b1-4)GlcA(b1-3)GalNAc4S(b1-4)GlcA(b1-3)GalNAc4S; conditions: glycan notation: IUPAC condensed, linker removed; mutation: D151N
# How it was run: as §1
# [16] = biological target: Gal(b1-4)GlcNAc(b1-2)Man(a1-6)[Man(a1-3)]Man(b1-4)GlcNAc(b1-4)GlcNAc; conditions: glycan notation: IUPAC condensed, linker removed; mutation: Y104F
# How it was run: as §1
# [17] = biological target: Gal(b1-4)GlcNAc(b1-2)[Gal(b1-4)GlcNAc(b1-4)]Man(a1-3)[Fuc(a1-3)[Gal(b1-4)]GlcNAc(b1-2)Man(a1-6)]Man(b1-4)GlcNAc(b1-4)GlcNAc; conditions: glycan notation: IUPAC condensed, linker removed; mutation: Y104F
# How it was run: as §1
# [18] = biological target: Glc(b1-3)Glc(b1-3)Glc(b1-3)Glc(b1-3)Glc(b1-3)Glc; conditions: glycan notation: IUPAC condensed, linker removed; mutation: Y104F
# How it was run: as §1
# Man(a1-3)Man(b1-4)GlcNAc = conditions: glycan notation: IUPAC condensed, linker removed; mutation: Y104F
# How it was run: as §1
# [19] = biological target: Xyl(b1-2)[Man(a1-3)][Man(a1-6)]Man(b1-4)GlcNAc(b1-4)GlcNAc; conditions: glycan notation: IUPAC condensed, linker removed; mutation: Y104F
# How it was run: as §1
# [20] = biological target: Glc(b1-3)Glc(b1-3)Glc(b1-3)Glc(b1-3)Glc(b1-3)Glc(b1-3)Glc(b1-3)Glc(b1-3)Glc(b1-3)Glc(b1-3)Glc(b1-3)Glc(b1-3)Glc; conditions: glycan notation: IUPAC condensed, linker removed
# How it was run: as §1
# Glc(a1-2)Glc = conditions: glycan notation: IUPAC condensed, linker removed
# How it was run: as §1
# Glc(a1-3)Glc(a1-3)Glc = conditions: glycan notation: IUPAC condensed, linker removed
# How it was run: as §1
# [21] = biological target: Glc(a1-3)Glc(a1-3)Glc(a1-3)Glc(a1-3)Glc(a1-3)Glc; conditions: glycan notation: IUPAC condensed, linker removed
# How it was run: as §1
# Glc(b1-2)Glc = conditions: glycan notation: IUPAC condensed, linker removed
# How it was run: as §1
# [22] = biological target: Glc(b1-3)Glc(b1-3)Glc(b1-3)Glc(b1-3)Glc(b1-3)Glc(b1-3)Glc(b1-3)Glc; conditions: glycan notation: IUPAC condensed, linker removed
# How it was run: as §1
# [23] = biological target: Glc(b1-3)Glc(b1-3)[Glc(b1-6)]Glc(b1-3)Glc(b1-3)Glc(b1-3)Glc(b1-3)Glc(b1-3)Glc(b1-3)Glc; conditions: glycan notation: IUPAC condensed, linker removed
# How it was run: as §1
# [24] = biological target: Glc(b1-4)Glc(b1-4)Glc(b1-4)Glc(b1-3)Glc; conditions: glycan notation: IUPAC condensed, linker removed
# How it was run: as §1
# [25] = biological target: Glc(b1-6)Glc(b1-6)Glc(b1-6)Glc(b1-6)Glc(b1-6)Glc(b1-6)Glc(b1-6)Glc(b1-6)Glc(b1-6)Glc(b1-6)Glc(b1-6)Glc(b1-6)Glc(b1-6)Glc(b1-6)Glc; conditions: glycan notation: IUPAC condensed, linker removed
# How it was run: as §1
binder,measurement,setting,value
"Unk16A (Cellvibrio mixtus), Q336L6 (protein) VAYNTTGASSSAASSSAPSSASSSSSSAAPVLLSQGRPVTASSNFQPAANAVDGNGGTRWESTHGVSPSWIMVDLGSSKNLSQVIIDWEAANAANYLVQASNNGMSWTTLKIITTGAFGDRTDTHSVAGNYRYVRIYATARSAGNQWGYSIWELKITGN",glycan array binding signal (z-score),Glc(a1-2)Glc(a1-2)Glc,-0.668
same,glycan array binding signal (z-score),[1],-0.662
same,glycan array binding signal (z-score),[2],2.23
same,glycan array binding signal (z-score),[3],3.49
same,glycan array binding signal (z-score),[4],2.77
same,glycan array binding signal (z-score),[5],4.32
same,glycan array binding signal (z-score),[6],-0.192
same,glycan array binding signal (z-score),[7],-0.479
same,glycan array binding signal (z-score),[8],-0.167
same,glycan array binding signal (z-score),[9],-0.398
same,glycan array binding signal (z-score),Glc(b1-6)Glc(b1-6)Glc,-0.248
same,glycan array binding signal (z-score),[10],0.062
"ZG16p (Homo sapiens), O60844 (protein) ARSSSYSGEYGGGGGKRFSHSGNQLDGPITALRVRVNTYYIVGLQVRYGKVWSDYVGGRNGDLEEIFLHPGESVIQVSGKYKWYLKKLLFVTDKGRYLSFGKDSGTSFNAVPLHPNTVLRFISGRSGSLINAIGLHWDVYPSSCSRC",glycan array binding signal (z-score),[11]; mutation: D151N,-0.565
same,glycan array binding signal (z-score),[12],-0.44
same,glycan array binding signal (z-score),[13],-0.565
same,glycan array binding signal (z-score),[14],-0.565
same,glycan array binding signal (z-score),[15],5.03
"ZG16p (Homo sapiens), O60844 (protein) ARSSSYSGEYGGGGGKRFSHSGNQLDGPITALRVRVNTYYIVGLQVRYGKVWSDYVGGRNGDLEEIFLHPGESVIQVSGKYKWFLKKLLFVTDKGRYLSFGKDSGTSFNAVPLHPNTVLRFISGRSGSLIDAIGLHWDVYPSSCSRC",glycan array binding signal (z-score),[11]; mutation: Y104F,-0.485
same,glycan array binding signal (z-score),[16],-0.485
same,glycan array binding signal (z-score),[17],-0.485
same,glycan array binding signal (z-score),[18],2.84
same,glycan array binding signal (z-score),Man(a1-3)Man(b1-4)GlcNAc,0.015
same,glycan array binding signal (z-score),[19],-0.331
"DC-SIGNR (Homo sapiens), Q9H2X3 (protein) QVSKVPSSLSQEQSEQDAIYQNLTQLKAAVGELSEKSKLQEIYQELTQLKAAVGELPEKSKLQEIYQELTRLKAAVGELPEKSKLQEIYQELTRLKAAVGELPEKSKLQEIYQELTRLKAAVGELPEKSKLQEIYQELTELKAAVGELPEKSKLQEIYQELTQLKAAVGELPDQSKQQQIYQELTDLKTAFERLCRHCPKDWTFFQGNCYFMSNSQRNWHDSVTACQEVRAQLVVIKTAEEQNFLQLQTSRSNRFSWMGLSDLNQEGTWQWVDGSPLSPSFQRYWNSGEPNNSGNEDCAEFSGSGWNDNRCDVDNYWICKKPAACFRDE",glycan array binding signal (z-score),[3],1.64
same,glycan array binding signal (z-score),[20],-0.981
"Cel5A (Cellvibrio mixtus), A0A266Q9Z0 (protein) TSVAGCSGVTAWNSTAVYTGGNEVVRNGVKYQAKWWTQGQDPVTNSSADGVWANKGQC",glycan array binding signal (z-score),Glc(a1-2)Glc,-0.981
same,glycan array binding signal (z-score),Glc(a1-3)Glc(a1-3)Glc,-0.977
same,glycan array binding signal (z-score),[21],-0.941
same,glycan array binding signal (z-score),Glc(b1-2)Glc,-0.411
same,glycan array binding signal (z-score),[22],2.06
same,glycan array binding signal (z-score),[23],2.2
same,glycan array binding signal (z-score),[5],2.44
same,glycan array binding signal (z-score),[24],1.17
same,glycan array binding signal (z-score),[25],-0.119
